Consider 92 compounds from PubChem BioAssay AID463173 (ICCB-Longwood Screening Facility, Harvard Medical School, 2010).

The campaign covered roughly 52,000 compounds. About 1,700 (3.3%) were called active. No stated cut-off is given here; in the data, active means survival mostly below about 52% (no sharp cut-off); inactive means mostly above about 56%. Only a selection was taken, and actives are over-represented in it overall.

The assay deals with Wild type. The assay is described as follows: growth inhibition of S. aureus wild type versus tarO mutant, primary screen, teichoic acid synthesis inhibitors, RN4220, OD600 (AID 463173). The note with it: S. aureus RN4220 wild type/DeltatarO growth, OD600, 18 h, active compounds read low, screened at 18.75 µg/mL (by protocol).
Turning to `O=C(Nc1cccc(Cl)c1)c1c(NC(=O)C(F)(F)F)sc2c1CCCC2`, the survival was -2% (active). Take `O=S(=O)(NCCc1csc2nc(-c3ccc(Cl)cc3)nn12)c1cccs1`: the survival was 72% (inactive).

For the compound `Cc1cc(C)cc(C(=O)N(Cc2nc(-c3ccc(Cl)cc3)no2)C(C)C)c1`, the survival was 17% (inactive). Regarding `CCn1c(Cc2ccccc2)nnc1SCC(=O)N(C)C1CCCCC1`, the survival was 108% (inactive). Turning to `Cc1cccc(C(=O)Nc2ccccc2OCc2cc(=O)n3cc(C)ccc3n2)c1`, the survival is 47% (inactive). For the compound `COc1cccc(Nc2sc(C(=O)c3ccc(F)cc3)c(N)c2C(=O)NCc2ccc(Cl)cc2)c1`, the survival is 0% (active). In the case of `CCCCSc1nc(-c2ccc(OC)cc2)ccc1C#N`, the survival was 28% (inactive). With `Cc1cccc(NS(=O)(=O)c2ccc3nc(-c4ccccc4)[nH]c3c2)c1C`, the survival is 129% (inactive).

On to `Cc1cccc(CNC(=O)c2ccc3c(c2)N(C)C(=O)C2CCCCN32)c1` (configuration not stated), for which the survival is -3% (active). In the case of `Cc1ccccc1NC(=O)CSc1ncc2c(n1)-c1ccccc1N(C)S2(=O)=O` it was 99% (inactive). In the case of `COc1ccc2cc(-c3nc(-c4ccc(N(C)C)cc4)no3)c(=O)oc2c1` it was 99% (inactive); in that of `CCn1c(C(=O)NCc2ccc(F)cc2)cc2oc3ccccc3c21`, 115% (inactive); in that of `CN1CCN(C(CNC(=O)c2ccc(F)cc2)c2ccc3c(c2)OCO3)CC1` (configuration not stated), 70% (inactive).

With `CCOC(=O)c1ccc(N2CCN(c3ccc(F)cc3)CC2)c(NC(=O)Nc2cccc(OC)c2)c1`, the survival is 67% (inactive).

With `Fc1ccc(Nc2nc(SCc3ccc(Cl)cc3)nc3ccccc23)cc1`, the survival was 90% (inactive). Take `CCOc1ccc(C(=O)Nc2ccc(-n3nncc3-c3ccccc3)cc2)cc1OCC`: the survival was 135% (inactive). For `COc1ccc(NC(=O)c2oc3ccc(S(=O)(=O)N4CCOCC4)cc3c2C)c(OC)c1`, the survival is 152% (inactive). Take `Cc1cc(N2CCN(C)CC2)nc2ccc(NC(=O)c3ccc(C(C)(C)C)cc3)cc12`: the survival was -20% (active).

`O=C(Nc1cccc(C(=O)OCc2cc(=O)n3c4c(sc3n2)CCCC4)c1)c1cccc(Cl)c1`: the survival was 73% (inactive).

`CCN(CC)CCOC(=O)c1ccc(NC(=O)c2cc3c(s2)-c2ccccc2OC3)cc1`: the survival was 5% (active). `COc1ccc(Nc2c(-c3ccco3)nc3cccc(C)n23)cc1`: the survival is 97% (inactive).

Turning to `COc1cccc(OC)c1Cn1nnc2c(=O)[nH]c(C3CCN(C(=O)c4ccccc4)CC3)nc21`, the survival was 76% (inactive). Then `S=c1n(-c2ccccc2)cnn1CN1CCCCC1`, with 96% (inactive). In the case of `CCC(O)c1nc2ccccc2n1Cc1cc(C)ccc1C` (configuration not stated) it was 99% (inactive). Then `COc1ccccc1NC(=O)CCCc1nnc2n(C)c(=O)c3sccc3n12`, with 97% (inactive); and `Cc1ccccc1CCNC(=O)C1CCN(c2nc3ccccc3nc2C(F)(F)F)CC1`, with 68% (inactive); and `CCC(=O)NCC1(c2ccccc2)CCCC1`, with 102% (inactive). For `CCCCN1C(=O)c2[nH]nc(-c3ccccc3O)c2C1c1ccc(OCc2ccccc2)c(OC)c1` (configuration not stated), the survival was 64% (inactive). Then `CCOc1ccc(NCc2n[nH]c(=S)n2-c2ccc(C)cc2)cc1`, with 122% (inactive); and `Cc1cccc(C(=O)Nc2ccccc2-c2nc(-c3ccccc3)no2)c1`, with 86% (inactive).

Regarding `Cc1ccc(-n2nc(C)c3nc(CCC(=O)Nc4ccc(F)cc4)c(=O)n(C)c32)cc1`, the survival was 80% (inactive).

As for `O=C1CC(c2ccccc2)Cc2[nH]c(=O)c(C(=O)Nc3cccc(F)c3)cc21` (configuration not stated), the survival is 85% (inactive). Take `COc1cccc(Nc2nc(-c3ccccc3)c3cc(C)ccc3n2)c1`: the survival is 9% (active). Take `CC(=O)N1CCc2c(sc3c2c(=O)n(-c2ccccc2)c(=O)n3CC(=O)Nc2cccc(C)c2)C1`: the survival is 91% (inactive).

As for `Cc1cccc(CNC(=O)Cn2c(-c3cccs3)cc3ccccc32)c1`, the survival is 135% (inactive). Consider `Cc1cccc(CNC(=O)Cc2csc3ccccc23)c1`, for which the survival is 116% (inactive). For `CC1C(=O)N2CCCc3cc(S(=O)(=O)N4CCC(C(N)=O)CC4)cc1c32` (configuration not stated), the survival is -3% (active). Then `COc1ccc(OCC(=O)Nc2cc(-c3nc4ccccc4o3)ccc2Cl)cc1`, with 104% (inactive). In the case of `COc1ccc(-c2nc(CSCC(=O)N3CCN(c4ccccc4F)CC3)c(C)o2)cc1` it was 24% (inactive); in that of `CC(C)Oc1ccc(CNC(=O)Cc2ccc(NC(=O)N3CCSc4ncccc43)cc2)cc1`, 73% (inactive); in that of `Cc1ccc(N2CCN(c3nc4ccc(C(=O)c5ccccc5)cc4n4cnnc34)CC2)c(C)c1`, 72% (inactive).

On to `CCOC(=O)c1oc2c(c1C)-c1nn(Cc3ccc(Cl)cc3)cc1CC2`, for which the survival is 2% (active). `O=C(c1ccc2c(c1)N(Cc1cccc(Cl)c1)C(=O)c1ccccc1S2)N1CCOCC1`: the survival was 99% (inactive). Take `COc1ccc(S(=O)(=O)c2c(C)c(NS(=O)(=O)c3ccccc3)cc(C)c2O)cc1`: the survival is 90% (inactive). For `CCN1c2ccccc2-c2nc(SCC(=O)Nc3cc(OC)cc(OC)c3)ncc2S1(=O)=O`, the survival was 32% (inactive). On to `Cc1cccc(Cn2c(SCc3ccc(C(=O)NCc4cccs4)cc3)nc3ccncc32)c1`, for which the survival was 84% (inactive).

With `CCOC(=O)c1c(C)oc2nc(C)nc(Nc3ccc(C)c(Cl)c3)c12`, the survival was 80% (inactive). Take `Cc1ccc(C)c(Oc2nc3c(c(=O)n(C)c(=O)n3C)n2Cc2ccccc2)c1`: the survival was 73% (inactive). Turning to `Cc1ccc(CNC(=O)CCCCCn2c(=O)[nH]c3ccccc3c2=O)cc1`, the survival was 146% (inactive). Regarding `CCOc1ccc(CCNC(=O)c2cnc3c(-c4ccccc4)c(C)nn3c2C)cc1OCC`, the survival was -3% (active). As to `O=C(NCC(c1cccnc1)N1CCc2ccccc2C1)C(=O)Nc1cccc(Cl)c1` (configuration not stated), the survival is 47% (inactive). In the case of `CCC(=O)Oc1c(Sc2ccc(C)cc2)c(C)nn1-c1ccccc1`, the survival was 55% (inactive). As for `O=C(Cn1c(=O)n(Cc2ccco2)c(=O)c2sc3ccccc3c21)Nc1ccc(F)cc1F`, the survival is 84% (inactive). In the case of `COC(=O)c1c(NC(=O)c2ccccc2C(=O)O)sc2c1CCCC2` it was 110% (inactive). Then `C#CC(C)(CC)NC(=O)Cn1nnc(-c2ccc(OCc3ccccc3Cl)cc2)n1` (configuration not stated), with 74% (inactive); and `Cc1cc(C)c(C#N)c(N2CCN(c3cccc(C)c3C)CC2)n1`, with 109% (inactive). Then `Cc1cc(C)cc(-n2ccn(CC(=O)Nc3ccccc3F)c(=O)c2=O)c1`, with 82% (inactive); and `CSc1ncc(C(=O)N2CCN(c3cccc(Cl)c3)CC2)c(C)n1`, with -3% (active); and `O=c1c(NCc2cccs2)nccn1-c1ccccc1`, with 74% (inactive). Consider `CCOC(=O)c1nc(N2CCN(c3ccc(F)cc3)CC2)c2c(C)noc2n1`, for which the survival was 14% (active). For `COC(=O)c1cc2c(ccn2-c2ccc(F)cc2)n1Cc1ccccc1`, the survival was 88% (inactive). In the case of `CCOC(=O)c1cnc2c(C)cc(C)cc2c1Nc1ccc(OCc2ccccc2)cc1`, the survival was 11% (active). Consider `COc1ccc(C2C(=O)N(C3CCCCC3)CC(=O)N2C2CCCCC2)cc1` (configuration not stated), for which the survival is 76% (inactive). With `CCOc1ccc(NC(=O)CC2C(=O)N(c3cccc(C)c3)C(=O)N2Cc2cccs2)cc1` (configuration not stated), the survival was 85% (inactive). Regarding `CCN1CCN(c2cc(C)c3cc(NC(=O)c4cc(Cl)ccc4OC)ccc3n2)CC1`, the survival was 2% (active). In the case of `N#Cc1c(-n2ncnc2-c2ccccc2Cl)sc2c1CCCCC2`, the survival was 38% (inactive).

Take `CC(=O)NC1N=C(C)N(c2ccccc2)C1=O` (configuration not stated): the survival is 101% (inactive).

On to `COc1ccc(C2=C(Nc3ccc(C)c(C)c3)c3ccccc3C2=O)cc1`, for which the survival is 90% (inactive). Take `Cc1nc2nc(SCC(=O)NCCc3ccccc3)nn2c(C)c1Cc1c(F)cccc1Cl`: the survival is 65% (inactive). In the case of `COC(=O)c1ccccc1NC(=O)C1=C(C)C(=O)OC12CCCCCC2` it was 91% (inactive); in that of `CC(C)c1ccc(S(=O)(=O)Nc2ccc(O)c(Sc3nc4ccccc4s3)c2)cc1`, 0% (active). In the case of `Cc1ccccc1C(=O)N(Cc1nc(-c2ccc(Cl)cc2)no1)C(C)C`, the survival was 86% (inactive). Consider `COc1ccc(NC(=O)NC2COc3ccccc3C2)cc1Cl` (configuration not stated), for which the survival is 65% (inactive). Turning to `Cc1ccccc1NC(=O)c1c(NC(=O)C(F)(F)F)sc2c1CCCCC2`, the survival was 1% (active). `Cc1ccc(-c2ccc(=O)n(CC(=O)NCCc3ccc(Cl)cc3)n2)cc1`: the survival was 73% (inactive).

Turning to `CCOc1ccc(N(CC(=O)Nc2ccccc2)S(C)(=O)=O)cc1`, the survival was 110% (inactive). Consider `Cc1ccc2sc(N3CCN(C(=O)CCS(=O)(=O)c4ccc(F)cc4)CC3)nc2c1C`, for which the survival is 82% (inactive). `CCOc1cc(C2c3c(-c4ccc(Br)cc4)n[nH]c3C(=O)N2c2ccc(Cl)cc2)ccc1O` (configuration not stated): the survival is 42% (inactive). Take `CCn1c(CC(=O)Nc2ccccc2)n[nH]c1=S`: the survival is 107% (inactive). In the case of `Cc1ccc(N(Cc2cccs2)C(=O)c2ccccc2[N+](=O)[O-])cc1`, the survival is 82% (inactive).

As for `Cc1ccc(NC(=O)N2CCN(C(=O)c3nsc4ccccc34)CC2)cc1C`, the survival is -6% (active).

As for `O=C(Nc1ccccc1O)c1cccc(S(=O)(=O)Nc2ccccc2O)c1`, the survival was 108% (inactive).

Consider `Cc1c(C(N)=O)sc2ncn(Cc3ccccc3)c(=O)c12`, for which the survival was 112% (inactive). As to `CC(C)n1c(N2CCN(Cc3ccc(Cl)cc3)CC2)nc2ccccc21`, the survival was 128% (inactive).

With `COc1ccc(C(CC(=O)Nc2ccc(C(C)=O)cc2)N2Cc3ccccc3C2=O)cc1` (configuration not stated), the survival was 88% (inactive). As for `CCc1ccccc1N1CC(c2nc3ccccc3n2CCC2CCCCC2)CC1=O` (configuration not stated), the survival was 25% (active). `CCc1cc(=O)[nH]c(SCc2nc(-c3ccccc3)no2)n1`: the survival is 87% (inactive). Take `O=C(O)CSc1nc2ccccc2nc1N1CCCCC1`: the survival is 62% (inactive). For `Cc1ccccc1CNC(=O)Cn1ncn2nc(-c3cccs3)cc2c1=O`, the survival was 120% (inactive).

As to `Cc1cccc(-n2ncc(C(=O)Nc3ccc4c(c3)OCO4)c2C2CCN(C(=O)OC(C)(C)C)CC2)c1`, the survival is 89% (inactive). As to `Cc1ccc(Cl)cc1NCc1nnc2n1CCCCC2`, the survival is 75% (inactive). Then `Cc1ccc(CNC(=O)c2cnn3c(C)c(Cc4c(F)cccc4Cl)c(C)nc23)cc1`, with 65% (inactive).
